Results filed as inconclusive are left out. Calls of active or inactive are those of the source. Unless noted, calls follow the shape of the dose curve; as a rule, active = well fitted curve in the direction sought with a large enough effect in the repeat runs; inconclusive = weak or mixed curves; inactive = no such curve, though single readings can be large; an effect the other way counts as inactive or inconclusive.
Key:
[1] = qHTS assay for small molecule agonists of the p53 signaling pathway (AID 651631; calls by dose curve; also: nearly all actives have a fitted effect of over 15% in size)
In short: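 Agonist mode screen using a stably integrated beta-lactamase gene under p53 response elements in HCT-116 cells. Compound exposure lasts 16 h at 37 °C; fluorescence intensity is measured following 2 h FRET substrate loading.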

[2] = qHTS assay for small molecules that induce genotoxicity in human embryonic kidney cells expressing luciferase-tagged ATAD5 (AID 651632); also: nearly all actives have a fitted effect of over 15% in size
In short: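 HEK293T cells carrying a luciferase reporter tagged to ATAD5 were exposed to compound or DMSO vehicle for 16 hr at 37C, 5% CO2. Amplite was added, and after 30 min at room temperature luciferase activity was read as a marker of ATAD5 induction.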

[3] = qHTS assay for small molecule agonists of the p53 signaling pathway - cell viability (AID 651633; calls by dose curve;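 also: p53RE-bla HCT reporter cells with a stable beta-lactamase p53 reporter; series mostly up to about 83 µM; nearly all actives have a fitted effect of over 30% in size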)
In short: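 p53RE-bla cells, seeded at 4,000 per well and rested 5 h at 37 C/5% CO2, received compounds in DMSO for 16 h at 37 C. CellTiter-Glo was then added, and luminescence was read after 30 min at room temperature to gauge cytotoxicity.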

[4] = qHTS assay for small molecules that induce genotoxicity in human embryonic kidney cells expressing luciferase-tagged ATAD5 - cell viability (AID 651634; calls by dose curve; also: nearly all actives have a fitted effect of over 25% in size)
In short: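 HEK293T cells expressing luciferase-tagged ATAD5 were exposed to compound or DMSO for 15.5 hr at 37C, 5% CO2. Viability was then read as live-cell protease activity by CellTiter-Fluor fluorescence after 30 min at 37C.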

[5] = qHTS assay for small molecule disruptors of the mitochondrial membrane potential - cell viability (AID 720634; calls by dose curve;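 also: human HepG2 liver cancer cells; series mostly up to about 83 µM; nearly all actives have a fitted effect of over 20% in size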)
In short: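 HepG2 cells seeded overnight at 37 C, then exposed to compound or DMSO for 1 hr at 37 C, 5% CO2. m-MPI dye added, then CellTiter-Glo for 30 min at room temperature; viability read as ATP luminescence.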

[6] = qHTS assay to test for compound auto fluorescence at 590 nm (red) in HepG2 cells (AID 720674)
In short: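 Intrinsic compound fluorescence in the red window (Ex/Em 540/590 nm) is measured in attached HepG2 cells exposed for 1 hr, DMSO vehicle as baseline, benchmarked to Rose Bengal sodium.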

[7] = qHTS assay to test for compound auto fluorescence at 535 nm (green) in HepG2 cells (AID 720675)
[8] = qHTS assay to test for compound auto fluorescence at 460 nm (blue) in HEK293 cells (AID 720678)
In short: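 Cells were seeded and left to adhere for 4-5 hr at 37C. Compounds were then pin-transferred. After an overnight incubation at 37C under 5% CO2, intrinsic fluorescence at 405/460 nm was measured and referenced to triamterene.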

[9] = qHTS assay to test for compound auto fluorescence at 590 nm (red) in HEK293 cells (AID 720679)
In short: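 Each well held 2,000 HEK293 cells in medium containing 10% dialyzed FBS. Following 4-5 hr attachment at 37C, 23 nL test compound or DMSO was added; plates sat overnight, and red fluorescence (540/590nm) was recorded.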

[10] = qHTS assay to test for compound auto fluorescence at 535 nm (green) in HEK293 cells (AID 720680)
[11] = qHTS assay to test for compound auto fluorescence at 535 nm (green) in HEK293 cell free culture (AID 720682)
In short: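 No cells present: wells hold DMEM supplemented with 10% FBS, into which compound or vehicle is pinned. Green emission is then recorded (485 nm excitation, 535 nm emission) and scaled to fluorescein.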

[12] = qHTS assay to test for compound auto fluorescence at 590 nm (red) in HEK293 cell free culture (AID 720683)
In short: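 Tox21 10K library compounds were pinned into cell-free DMEM with 10% FBS and fluorescence was read at excitation 540 nm. Activity is expressed as Rose Bengal sodium equivalency.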

[13] = qHTS assay to test for compound auto fluorescence at 590 nm (red) in HepG2 cell free culture (AID 720684)
In short: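 Red fluorescence (540 nm excitation, 590 nm emission) was measured after compound transfer into cell-free MEM supplemented with 10% FBS. Values are equivalencies against Rose Bengal sodium.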

[14] = qHTS assay to test for compound auto fluorescence at 460 nm (blue) in HepG2 cell free culture (AID 720685)
In short: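 Compound (23 nL) or DMSO pinned into cell-free MEM with 10% FBS; blue fluorescence read at 405/460 nm excitation/emission, expressed as auto-fluorescence equivalency to triamterene.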

[15] = qHTS assay to test for compound auto fluorescence at 535 nm (green) in HepG2 cell free culture (AID 720686)
[16] = qHTS assay to test for compound auto fluorescence at 460 nm (blue) in HepG2 cells (AID 720687)
In short: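 Cells (2,000/well in MEM with 10% FBS) attached overnight at 37 C, then were exposed to compound or DMSO for 1 hr at 37 C, 5% CO2. Fluorescence read at Ex/Em 405/460 nm, expressed as triamterene-equivalent signal.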

[17] = target: Glucocorticoid receptor (Homo sapiens) (UniProt P04150); test: qHTS assay to identify small molecule agonists of the glucocorticoid receptor (GR) signaling pathway (AID 720691; active = well fitted activation curve with a large enough effect in the signal ratio in the repeat runs, not every such curve was filed as active; the % refers to the signal ratio)
Glucocorticoid receptor (Homo sapiens), sequence (P04150 whole entry, looked up): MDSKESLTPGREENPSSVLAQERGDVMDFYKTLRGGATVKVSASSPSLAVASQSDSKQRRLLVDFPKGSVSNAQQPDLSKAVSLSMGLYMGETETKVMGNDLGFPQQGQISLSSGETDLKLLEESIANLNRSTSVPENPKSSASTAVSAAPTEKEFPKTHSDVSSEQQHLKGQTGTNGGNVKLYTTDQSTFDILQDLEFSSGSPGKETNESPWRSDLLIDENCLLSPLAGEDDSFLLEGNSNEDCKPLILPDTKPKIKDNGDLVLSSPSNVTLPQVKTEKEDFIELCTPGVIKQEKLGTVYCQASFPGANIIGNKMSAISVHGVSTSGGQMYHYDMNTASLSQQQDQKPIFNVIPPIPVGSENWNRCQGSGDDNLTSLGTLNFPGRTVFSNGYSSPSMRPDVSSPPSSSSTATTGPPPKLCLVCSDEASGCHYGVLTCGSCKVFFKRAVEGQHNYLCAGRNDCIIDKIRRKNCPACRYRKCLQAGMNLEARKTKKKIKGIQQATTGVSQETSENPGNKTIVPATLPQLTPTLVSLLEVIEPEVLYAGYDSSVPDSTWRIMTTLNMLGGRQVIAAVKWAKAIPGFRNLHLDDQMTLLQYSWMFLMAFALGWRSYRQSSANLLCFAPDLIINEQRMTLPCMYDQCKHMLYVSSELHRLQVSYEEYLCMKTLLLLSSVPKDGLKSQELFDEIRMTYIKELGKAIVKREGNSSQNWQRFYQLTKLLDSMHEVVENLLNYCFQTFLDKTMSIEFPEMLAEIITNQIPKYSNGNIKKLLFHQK
In short: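 GR-bla HeLa cells (beta-lactamase reporter under glucocorticoid response element) were plated 4 h at 37 C/5% CO2, given compounds in DMSO, and incubated 18 h at 37 C. LiveBLAzer B/G FRET substrate was added for 2 h at room temperature, then fluorescence intensity read.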

[18] = target: Glucocorticoid receptor (Homo sapiens) (UniProt P04150); test: qHTS assay to identify small molecule antagonists of the glucocorticoid receptor (GR) signaling pathway (AID 720692; active = well fitted inhibition curve with a large enough effect in the signal ratio in the repeat runs, not every such curve was filed as active; the % refers to the signal ratio)
In short: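 GR-bla HeLa cells (beta-lactamase reporter under glucocorticoid response element) were pre-plated 4 h at 37 C, treated with compounds plus 5 nM dexamethasone (final) for 18 h, then read by LiveBLAzer B/G FRET fluorescence after 2 h.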

[19] = qHTS assay to identify small molecule antagonists of the glucocorticoid receptor (GR) signaling pathway - cell viability counter screen (AID 720693); also: nearly all actives have a fitted effect of over 55% in size
[20] = qHTS assay for identifying genotoxic compounds that show differential cytotoxicity against isogenic chicken DT40 cell lines with known DNA damage response pathways - wild type cell line (AID 743012); also: nearly all actives have a fitted effect of over 60% in size
In short: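 Parental DNA repair-proficient DT40 cells, 300 per well, were pre-incubated ~0.5 h at 37 C/5% CO2, pin-dosed with compounds in DMSO, then incubated 40 h. Viability was read as CellTiter-Glo luminescence after 30 min at room temperature.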

[21] = qHTS assay for identifying genotoxic compounds that show differential cytotoxicity against isogenic chicken DT40 cell lines with known DNA damage response pathways - Rev3 mutant cell line (AID 743014); also: nearly all actives have a fitted effect of over 55% in size
[22] = qHTS assay for identifying genotoxic compounds that show differential cytotoxicity against isogenic chicken DT40 cell lines with known DNA damage response pathways - Rad54/Ku70 mutant cell line (AID 743015); also: nearly all actives have a fitted effect of over 60% in size
[23] = qHTS assay to identify small molecule antagonists of the androgen receptor (AR) signaling pathway - cell viability counter screen (AID 743033; also: nearly all actives have a fitted effect of over 45% in size)
[24] = target: Androgen receptor (Homo sapiens) (UniProt P10275); test: qHTS assay to identify small molecule antagonists of the androgen receptor (AR) signaling pathway (AID 743035; active = well fitted inhibition curve with a large enough effect in the signal ratio in the repeat runs, not every such curve was filed as active; the % refers to the signal ratio)
Androgen receptor (Homo sapiens), sequence (P10275 whole entry, looked up): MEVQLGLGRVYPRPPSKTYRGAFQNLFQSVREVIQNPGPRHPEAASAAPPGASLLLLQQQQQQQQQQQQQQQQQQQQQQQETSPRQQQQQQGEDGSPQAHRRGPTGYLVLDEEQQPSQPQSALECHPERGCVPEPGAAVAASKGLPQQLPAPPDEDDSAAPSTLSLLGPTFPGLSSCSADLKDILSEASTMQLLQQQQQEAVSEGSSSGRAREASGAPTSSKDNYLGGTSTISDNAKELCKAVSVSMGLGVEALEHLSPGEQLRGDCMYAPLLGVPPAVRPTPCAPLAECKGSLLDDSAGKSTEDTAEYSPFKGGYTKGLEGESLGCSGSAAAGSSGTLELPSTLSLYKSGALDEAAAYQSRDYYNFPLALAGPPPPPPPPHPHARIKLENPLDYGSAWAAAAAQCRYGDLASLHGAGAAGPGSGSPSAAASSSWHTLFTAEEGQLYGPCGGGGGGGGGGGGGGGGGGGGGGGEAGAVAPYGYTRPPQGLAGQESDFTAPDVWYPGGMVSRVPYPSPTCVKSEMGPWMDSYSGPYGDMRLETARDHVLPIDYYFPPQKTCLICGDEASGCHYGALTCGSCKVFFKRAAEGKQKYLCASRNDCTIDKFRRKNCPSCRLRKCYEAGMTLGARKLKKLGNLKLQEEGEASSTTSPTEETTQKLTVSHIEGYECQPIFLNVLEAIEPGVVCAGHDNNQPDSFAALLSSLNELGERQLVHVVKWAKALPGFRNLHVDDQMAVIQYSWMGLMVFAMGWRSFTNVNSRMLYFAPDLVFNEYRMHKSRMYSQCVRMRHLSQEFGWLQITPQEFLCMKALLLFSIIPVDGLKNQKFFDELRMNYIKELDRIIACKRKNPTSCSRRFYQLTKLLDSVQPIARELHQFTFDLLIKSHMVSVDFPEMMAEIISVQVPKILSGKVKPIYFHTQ
In short: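 HEK293 cells stably carrying a UAS-driven beta-lactamase reporter (AR-UAS-bla GripTite) were plated for 4 h at 37C, then given compound and the agonist R1881 and incubated 16 h. Reporter activity was read by LiveBLAzer B/G FRET fluorescence after 2 h at room temperature.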

[25] = target: Androgen receptor (Homo sapiens) (UniProt P10275); test: qHTS assay to identify small molecule agonists of the androgen receptor (AR) signaling pathway (AID 743036; active = well fitted activation curve with a large enough effect in the signal ratio in the repeat runs, with a control signal flat, not every such curve was filed as active; the % refers to the signal ratio)
In short: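 Quantitative HTS of the Tox21 10K library in HEK293 cells bearing a stably integrated UAS-controlled beta-lactamase reporter. Compound exposure lasted 16 h at 37C. Reporter activity was detected by FRET substrate fluorescence after 2 h at room temperature.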

Measured: Potency

CCCCCN(C)CCC(O)(P(=O)(O)O)P(=O)(O)O
inactive: [1] | [2] | [3] | [4] | [5] | [6] | [7] | [8] | [9] | [10] | [11] | [12] | [13] | [14] | [15] | [16] | [17] | [18] | [19] | [20] | [21] | [22] | [23] | [24] | [25]

From PubChem BioAssay (Tox21)
